Our source for the Percent Effect values is ChEMBL document CHEMBL3988442, “University of Dundee, Small-Polar-MMV Screening Library” (2021).

Assay [1] deals with T1, Aspartate--tRNA(Asp/Asn) ligase (Mycobacterium tuberculosis (strain ATCC 25618 / H37Rv)) (UniProt P9WFW3).
T1 sequence (whole entry): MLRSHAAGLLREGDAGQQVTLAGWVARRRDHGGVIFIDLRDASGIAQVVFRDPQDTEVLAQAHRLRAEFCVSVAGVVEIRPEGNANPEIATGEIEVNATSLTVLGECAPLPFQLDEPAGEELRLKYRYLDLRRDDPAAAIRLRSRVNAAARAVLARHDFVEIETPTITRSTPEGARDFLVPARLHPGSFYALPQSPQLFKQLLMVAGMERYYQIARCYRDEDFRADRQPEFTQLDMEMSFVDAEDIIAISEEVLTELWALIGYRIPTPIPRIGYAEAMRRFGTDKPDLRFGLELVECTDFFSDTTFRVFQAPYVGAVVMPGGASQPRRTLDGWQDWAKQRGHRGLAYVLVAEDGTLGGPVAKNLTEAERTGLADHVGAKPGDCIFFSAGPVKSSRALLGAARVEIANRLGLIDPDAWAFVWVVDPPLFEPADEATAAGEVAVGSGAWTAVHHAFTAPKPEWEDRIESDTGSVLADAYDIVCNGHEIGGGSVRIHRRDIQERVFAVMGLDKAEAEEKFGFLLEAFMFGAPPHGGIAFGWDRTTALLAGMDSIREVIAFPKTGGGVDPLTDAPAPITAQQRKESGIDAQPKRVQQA
Nature of the assay: Assay for Asp RNA synthetase-1 from Mycobacterium tuberculosis. The assay is classed as functional. The arrangement: scale not given: direction of the effect not stated beside the values. Conditions: 30 µM.

The target of assay [2] is Shiga toxin 2 (Escherichia coli O157:H7) (UniProt P09385+P09386). Nature of the assay: E. coli 0.157:H7 Shiga Toxin SOP - stx2 screening assay. The arrangement: scale not given: direction of the effect not stated beside the values. It is filed as functional. Conditions: 30 µM.

Turning to `CCc1cnc2c(c1Nc1ccc(OC)cc1)c(=O)n(C)c(=O)n2C`, the Percent Effect in assay [1] was 0.831%; in assay [2], -12.8%.
With `COc1ccc(C(=O)N2CCC(Nc3cccnn3)CC2)c(OC)c1`, the Percent Effect in assay [1] is -0.568%; in assay [2] it was 8.84%.
Regarding `Cc1cn2c(n1)CCC(NC(=O)c1c[nH]c(C)n1)C2` (centres undefined), the Percent Effect in assay [1] is -7.1%; in assay [2], 14.6%.
The corresponding values for `CCOCCCC(=O)NCc1cn2cc(Br)ccc2n1` are 0.599% and -66%.
The corresponding values for `Cc1nc2ccccc2nc1CN1CCCC1Cn1cncn1` (centres undefined) are -6.08% and 7.83%.
In the case of `Cc1cccc(OCCC(=O)N2CCCN(CC(N)=O)CC2)c1C`, the Percent Effect in assay [1] is -0.457%; in assay [2] it was 1.67%.
The corresponding values for `O=C1CN(Cc2nnc(-c3ccc(Br)o3)o2)CCN1` are -1.11% and -65.1%.
Turning to `CN(C)C(=O)[C@@H]1CCO[C@@H]2CCN(Cc3ccccc3)C[C@@H]21`, the Percent Effect was 2.24% in assay [1] and -27% in assay [2].
The matching figures for `CNC(=O)C1(CCCc2ccncc2)CCCN1` (centres undefined): 4.78% and 1.85%.
As for `O=C(c1nn(-c2ccccc2F)cc1O)N1CCCC1`, the figures for the Percent Effect in assay [1] and in assay [2] were 3.09% and 16%, respectively.
`Cc1noc(NC(=O)c2ccc(OC(F)(F)F)cc2)n1`: the results for the Percent Effect in assay [1] and in assay [2] were 3.01% and 62.3%, respectively.
As for `CCc1nnc2n1CCN(CC(=O)Nc1cc(C(C)(C)C)nn1C)C2`, the Percent Effect in assay [1] worked out at 0.589%; in assay [2], 28.9%.
On to `O=C1CCC2(CCCN(c3ncc(F)cn3)CC2)N1CC1CC1` (centres undefined), for which the Percent Effect in assay [1] is -1.91%; in assay [2], -3.81%.
The corresponding values for `CNC(=O)N1CC[C@@H]2CN(Cc3cccnc3)S(=O)(=O)[C@@H]2CC1` are 1.91% and -0.136%.
With `CCOc1ccc(Cl)c(C(=O)N2CCN(C(=O)c3ccoc3C)CC2)n1`, the Percent Effect in assay [1] is -4.19%; in assay [2], -1.17%.
The corresponding values for `CCS(=O)(=O)N1CCc2ccc(NC(=O)Nc3cccc(SC)c3)cc21` are -4.68% and -22%.
As to `O=C(c1ncccn1)N1C[C@H]2CCC[C@@]2(COCC2CCOCC2)C1`, the Percent Effect in assay [1] is -6.49%; in assay [2], -2.7%.
